Here are results for 40 sequences from the OligoGym collection.
Further: reference of the scale not given here.

The first test deals with GEMIN6. In words: pooled miR-30 sensor sort-seq; sequence = guide strand. The settings on record: shRNA.
In turn, TTCTCTCTTCCAGATCCTCTGG showed a sensor-assay potency score (higher = more potent) of -0.645.

For ATAATCTCATTAGAGCTGCTGC, the sensor-assay potency score (higher = more potent) is -0.457.

TTTGTAAATGTAATCTTGCCAT had a sensor-assay potency score (higher = more potent) of -0.539.

For the sequence TTATACTCATTCTTCTCACTGG, the sensor-assay potency score (higher = more potent) was determined as 0.394.

Sequence TAATCTTGCCATTCTAAGGGGC showed a sensor-assay potency score (higher = more potent) of 0.00534.

On to TTAGGCTGTTCTTTCTCTCTTC, for which the sensor-assay potency score (higher = more potent) is -0.165.

For a further test, the target named is GFPT2. The description is as above. As to conditions: shRNA.
For the sequence TTCGTGATTATTCCCATCGATC, the sensor-assay potency score (higher = more potent) is -1.22.

TTGACCAGCTGAATGTGTCTTT gave a sensor-assay potency score (higher = more potent) of 0.14.

TTTCTTGACCAGCTGAATGTGT returned a sensor-assay potency score (higher = more potent) of -0.609.

TTTAAAACTAACTCTAGTGTTG displayed a sensor-assay potency score (higher = more potent) of -0.242.

In the case of TTTGTAAAGTTCTTCATCGAGA, the sensor-assay potency score (higher = more potent) is -0.0624.

In the case of TTGACTTCGTGATTATTCCCAT, the sensor-assay potency score (higher = more potent) was -0.191.

With ATCACTAGCAAGTTCAACCATC, the sensor-assay potency score (higher = more potent) was -0.789.

Regarding TAGTATTGAAAACTGATTCTGG, the sensor-assay potency score (higher = more potent) was determined as 0.341.

Take TTGTCTTTTAAAACTAACTCTA: the sensor-assay potency score (higher = more potent) is -0.437.

Sequence TTTGTAGTGAAATTCGGTCTTC returned a sensor-assay potency score (higher = more potent) of 0.0421.

Turning to TTCTCCAGAGTGCACGTCCTGT, the sensor-assay potency score (higher = more potent) was -0.972.

On to TTGGTTTCAAAATTCACCCGAC, for which the sensor-assay potency score (higher = more potent) turned out to be 0.408.

The target in a further test is GGH. The test is described as above. As to conditions: shRNA.
Consider TTGAAAAACTTCTTTAACTTTT, for which the sensor-assay potency score (higher = more potent) is -0.924.

TAAGACATTGAAAAACTTCTTT: the sensor-assay potency score (higher = more potent) is -0.164.

The sequence TGAACTGATAAATCAATGCTTT came in with a sensor-assay potency score (higher = more potent) of -0.538.

As for TATTTCATAGTCTTTCTCTGTA, the sensor-assay potency score (higher = more potent) was 0.438.

Sequence TTTAACTTTTCATTCATTGTAA registered a sensor-assay potency score (higher = more potent) of 0.207.

In the case of ATACTGGATACTTATATCCTTC, the sensor-assay potency score (higher = more potent) is -0.969.

As to TTAATAAGCACTCTCCACTAAT, the sensor-assay potency score (higher = more potent) was -1.04.

TTAGCATAATCTGAGCGTCTGA gave a sensor-assay potency score (higher = more potent) of -0.339.

AAATTCTGGAACATTCTGCTGT showed a sensor-assay potency score (higher = more potent) of 0.666.

In turn, TTCTCTGTAAGATCCAGCCTTA yielded a sensor-assay potency score (higher = more potent) of -0.166.

The sequence TTTCTCTGTAAGATCCAGCCTT came in with a sensor-assay potency score (higher = more potent) of -0.286.

Sequence TTGACCTCCAGTGAAGTTCAGC yielded a sensor-assay potency score (higher = more potent) of -0.539.

A further test concerns the target GH2. Described as above. The settings on record: shRNA.
Regarding TTGAGCAGTGCGTCATCGTTGT, the sensor-assay potency score (higher = more potent) came out at 0.36.

Sequence ATAGGTGTCATATGCCAGCTGG yielded a sensor-assay potency score (higher = more potent) of -0.725.

Regarding TTAAACTCCTGATAGGTGTCAT, the sensor-assay potency score (higher = more potent) is -0.0284.

TAGGTTAGATTTCTGCTGCGTT gave a sensor-assay potency score (higher = more potent) of 0.0139.

TATGCCAGCTGGTACAGGCGAC displayed a sensor-assay potency score (higher = more potent) of -1.2.

Take TAGACTCTGAGAAGCAGAGGGA: the sensor-assay potency score (higher = more potent) came to 0.323.

For the sequence TTCTTCAAACTCCTGATAGGTG, the sensor-assay potency score (higher = more potent) is -0.633.

In turn, TAGACGTTGCTGTCCGAGGCGC had a sensor-assay potency score (higher = more potent) of -0.468.

Sequence AAGGTGTTGGAATAGACTCTGA had a sensor-assay potency score (higher = more potent) of -0.802.

TAAACTCCTGATAGGTGTCATA registered a sensor-assay potency score (higher = more potent) of -1.52.
